Experimental data published in PubChem BioAssay AID588342 (National Center for Advancing Translational Sciences (NCATS), 2011).
About 25,000 (6.9%) of roughly 360,000 compounds were called active. About 9% were inconclusive and are not listed. This is one part of a sample in which actives are shown more often than they occur. The call rests on the fitted dose curve; in most records, active means well fitted inhibition curve with a large enough effect; inconclusive means small, poorly fitted or top-dose-only effect; inactive means flat fitted curve, though single readings scatter.

Biological target: Luciferin 4-monooxygenase (Photinus pyralis) (UniProt P08659)
Sequence (P08659 whole entry, looked up): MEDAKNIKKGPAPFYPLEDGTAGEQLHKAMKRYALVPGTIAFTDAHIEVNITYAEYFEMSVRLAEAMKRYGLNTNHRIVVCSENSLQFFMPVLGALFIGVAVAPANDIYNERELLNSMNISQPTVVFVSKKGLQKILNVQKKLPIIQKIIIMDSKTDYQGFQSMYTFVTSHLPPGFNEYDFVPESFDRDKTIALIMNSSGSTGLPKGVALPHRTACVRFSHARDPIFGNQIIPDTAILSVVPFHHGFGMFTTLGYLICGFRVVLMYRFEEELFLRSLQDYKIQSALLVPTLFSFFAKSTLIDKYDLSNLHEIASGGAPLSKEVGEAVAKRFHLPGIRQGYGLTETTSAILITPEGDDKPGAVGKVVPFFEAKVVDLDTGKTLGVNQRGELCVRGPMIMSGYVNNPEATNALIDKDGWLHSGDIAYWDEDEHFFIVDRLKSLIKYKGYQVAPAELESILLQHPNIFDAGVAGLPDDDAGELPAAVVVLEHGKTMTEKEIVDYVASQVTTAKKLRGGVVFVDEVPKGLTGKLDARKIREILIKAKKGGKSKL
Assay: qHTS profiling assay for firefly luciferase inhibitor/activator using purifed enzyme and Km concentrations of substrates (counterscreen for miR-21 project); further: nearly all actives have a fitted effect of over 55% in size;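 on activity change, negative = inhibition: plate controls were vehicle for no effect and reference inhibitor for full effect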
Details: purified FLuc, luminescence inhibition; series mostly up to 57.5 µM; activity change, negative = inhibition: at the top concentration
Method in brief: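 Purified P. pyralis luciferase (10nM final) with 10uM D-luciferin and 10uM ATP (Km levels) in 50mM Tris acetate pH 7.5, 10mM Mg acetate, 0.01% Tween-20, 0.05% BSA; qHTS 6-point titration, ~60 µM downward; luminescence read.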
Potency means the concentration at half of the fitted maximal effect.

Compound	activity change, negative = inhibition	Potency
COc1cc2ccccc2cc1C(=O)Nc1ccncc1		12 µM (active)
COc1ccccc1N1CCN(S(=O)(=O)CCNC(=O)COc2ccc(F)cc2)CC1	-6.01% (inactive)	
CC(=O)N1CCCc2cc(S(=O)(=O)N3CCC(C(=O)NCc4ccc(F)cc4)CC3)ccc21	-4.77% (inactive)	
CC(C)c1ccc(-c2nn[nH]n2)cc1		6.01 µM (active)
CC(=O)c1ccc2c(c1)c1ccccc1n2CC(C)C	-4.18% (inactive)	
COC(=O)[C@H](Cc1ccccc1)NC(=O)Nc1ccc(OC)cc1	-2.85% (inactive)	
Cc1cccc(CSc2nnc(C)c(=O)n2N)c1	5.06% (inactive)	
CC(=O)Nc1cccc(NC(=O)CSc2cn(CC(=O)N3CCCC3)c3ccccc23)c1	-1.16% (inactive)	
O=C(NCCc1ccc(F)cc1)c1n[nH]c2ccccc12		16.9 µM (active)
Cc1ccc(NC(=O)CSCC(=O)Nc2sccc2C#N)cc1	9.39% (inactive)	
CC(=O)c1ccc(NC(=O)c2nc(-c3ccc(C)cc3)n3c2CCCCC3)cc1	-5.49% (inactive)	
O=C(NCCN1CCOCC1)c1cccc(S(=O)(=O)Nc2ccc(F)cc2)c1	3.82% (inactive)	
Cc1cc2nc3c(=O)n(Cc4ccccc4)c(=O)[nH]c3nc2cc1N	-0.764% (inactive)	
Cc1nc(-c2ccccc2)sc1-c1nc(-c2ccccc2)ncc1S(=O)(=O)c1ccccc1	0.487% (inactive)	
COC(=O)c1ccc(OC)c(Cn2c(=O)n(Cc3ccccc3)c(=O)c3c2c2cc(OC)ccc2n3C)c1	-0.797% (inactive)	
COC(=O)c1ccc(C2C(C(=O)Nc3ccccc3)=C(C)Nc3nc4ccccc4n32)cc1 (stereo not drawn)	1.14% (inactive)	
COc1ccc(/C=C2\SC(=S)N(CCC(=O)Nc3cccc(C(=O)O)c3)C2=O)cc1OC		6.75 µM (active)
Cc1ccc(C)c(NC(=O)CSC2=Nc3ccccc3N=C(c3ccc(F)cc3)C2)c1	-5.62% (inactive)	
CC[N+]1(CC)CC2=Cc3ccccc3CC2C1 (stereo not drawn)	-0.581% (inactive)	
Cc1nnc(SCC(=O)NCc2ccccc2Cl)c2nn(-c3ccccc3)c(C)c12	-15.3% (inactive)	
COc1ccc(C(=O)NC(Cc2ccc(OC(=O)c3ccc(OC)cc3)cc2)C(=O)O)cc1 (stereo not drawn)		12 µM (active)
COc1ccc(-c2cc(C(F)(F)F)nc(SCC(=O)N(C)Cc3ccccc3)n2)cc1OC	-5.79% (inactive)	
COc1ccc(-c2nc3ccccc3s2)cc1NC(=O)COc1ccccc1C	0.496% (inactive)	
Cc1ccc(Nc2nc(-c3ccc(O)cc3O)cs2)nc1		2.39 µM (active)
O=C(c1ccc(C(F)(F)F)cc1)N1CCC(c2nc(-c3ccc(S(=O)(=O)N4CCCC4)cc3)no2)CC1	-8.47% (inactive)	
Cc1ccc(S(=O)(=O)CCC(=O)OCC(=O)N(C)C2CCS(=O)(=O)C2)cc1 (stereo not drawn)	0.78% (inactive)	
COc1ccccc1C1C(C(=O)N2CCCCC2)=C(C)Nc2nc3ccccc3n21 (stereo not drawn)	1.67% (inactive)	
CCc1cnc2c(c1SCC(=O)c1ccccc1)c(=O)n(C)c(=O)n2C	0.976% (inactive)	
